Bioassay records deposited in PubChem by several laboratories.
This is a sample that favours compounds with a hit; in the whole collection about 4.8% have one here.
PfHsp90 yeast 2: reduces growth (ATP signal) of yeast expressing P. falciparum Hsp90; S. cerevisiae expressing PfHsp90, BacTiter-Glo ATP, 48 h; yeast lacking PDR1 and PDR3 efflux regulators; inhibition, % at 9.4 µM; 0.32% of 310,000 active;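 active = every replicate shows inhibition above about 80%, whatever the replicate mean, limit read from the data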
SKKanGAS inh: blocks kanamycin growth of S. pyogenes SKKanGAS strain; BacTiter-Glo, 6 h; 1.3% of 300,000 active; inhibition, % at 7.5 µM; AID 1662;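 active = mean replicate score, as percent of positive control median, at least 50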;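 note: strain carries kanamycin resistance gene driven by streptokinase promoter and grows in 40 µg/ml kanamycin; loss of luminescence reflects streptokinase promoter inhibition or plain growth inhibition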
tim10-1 inh: growth inhibitors of tim10-1 mutant yeast; S. cerevisiae tim10-1 ts strain growth, BacTiter-Glo, 24 h; inhibition, % at 20 µM; 2.2% of 330,000 active; AID 463190;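 active = inhibition of at least 40%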;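 note: mutant grown at 25 °C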
NALP1 inh: NALP1 inhibition; 0.61% of 280,000 active; inhibition, % at 10 µM; AID 2071; S. cerevisiae NALP1/ASC/caspase-1 growth, X-gal OD620, 72 h; in the data active = inhibition mostly above about 24%, no sharp cut-off; inactive = mostly below about 32%
tim23-1 inh: growth inhibitors of tim23-1 mutant yeast; S. cerevisiae tim23-1 growth, BacTiter-Glo luminescence, 24 h; inhibition, % at 20 µM; 1.3% of 330,000 active; AID 463212;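 active = growth inhibition of the mutant yeast at or above 50%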;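 note: temperature-sensitive mutant grown at 25 °C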
TIM10 inh: TIM10 yeast growth inhibition; S. cerevisiae TIM10 strain growth, BacTiter-Glo luminescence, 24 h; inhibition, % at 10 µM; 1.4% of 330,000 active; AID 463195;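 active = inhibition of 40% or more at the single tested concentration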;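 note: wild-type TIM10 isogenic control strain grown at permissive 25 °C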
tim10-1 conf: confirmation of tim10-1 mutant yeast growth inhibitors; shares compounds with tim10-1 inh; S. cerevisiae tim10-1 ts strain growth, BacTiter-Glo, 24 h; inhibition, % at 20 µM; 56% of 7,400 active;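 active = inhibition of yeast growth at or above a set limit in either of two repeat tests at 20 µM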;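 note: tim10-1 mutant grown at permissive 25 °C to find synthetic lethal compounds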
A number is an active result; 0 = inactive; ? = inconclusive; - = not tested or not shown.

SMILES | PfHsp90 yeast 2 | SKKanGAS inh | tim10-1 inh | NALP1 inh | tim23-1 inh | TIM10 inh | tim10-1 conf
COc1ccccc1NS(=O)(=O)c1ccc(/C=C/C(=O)N2CCN(C(C)=O)CC2)cc1 | 0 | - | 0 | - | 0 | 0 | -
O=C(Nc1ccc2c(c1)OCO2)C1CCN(C(=O)c2cccs2)CC1 | 0 | 0 | - | 0 | - | - | -
CC1(C)SC(=S)N(NC(=O)Nc2ccccc2)C1N(O)C(=O)Nc1cccc2ccccc12 (stereo not given) | 0 | 0 | 42 | 0 | 0 | 0 | 0
Cc1onc(-c2ccccc2)c1C(=O)c1c[nH]c(C(=O)NCc2ccncc2)c1 | 0 | 0 | 0 | 0 | 0 | 0 | -
CSc1ccc(S(=O)(=O)NCc2ccccc2Cl)cc1 | 0 | 0 | 52 | 0 | 0 | 0 | 49
O=C(COC(=O)CCN1C(=O)c2ccccc2C1=O)Nc1ccccc1[N+](=O)[O-] | 0 | - | 0 | - | 0 | 0 | -
O=C(NCCCN1CCCCCC1)c1ccc(CS(=O)(=O)Cc2ccccc2F)o1 | 0 | - | - | 0 | - | - | -
COc1cc(/C=N/Nc2ccccc2[N+](=O)[O-])cc(OC)c1O | 0 | 0 | 0 | 0 | 0 | 0 | -
Cc1noc(C)c1CSc1nc2sc3c(c2c(=O)n1C)CCCC3 | 0 | 0 | 0 | 0 | 0 | 0 | -
C/C(=N/NC(=O)c1cnccn1)c1ccncc1 | 0 | 0 | 0 | 0 | 0 | 0 | -
COc1ccccc1NC(=S)NCCc1ccc(F)cc1 | 0 | 0 | 48 | 0 | 0 | 0 | 0
CCOC(=O)CSc1nc(C2CC2)nc2ccccc12 | 0 | 0 | 40 | 0 | 0 | 0 | 0
Nc1cc(S(=O)(=O)N2CCCCC2)ccc1N1CCCCC1 | 0 | - | 45 | - | 0 | 0 | 0
CC1CC(=O)Nc2ccccc2N1C(=O)Nc1ccccc1 (stereo not given) | 0 | 0 | 0 | 0 | 0 | 0 | -
CCOC(=O)C1=NNC(C(=O)c2ccc(C)cc2)C1c1ccc(OC)cc1 (stereo not given) | 0 | 0 | 41 | 0 | 0 | 0 | 0
COc1ccc(-n2cc3c(-c4cccc(Br)c4)nnc(C)c3n2)cc1 | 0 | 0 | 46.2 | 0 | 0 | 0 | 0
CCOC(=O)C1CCN(C(=O)CN(Cc2ccc(Cl)cc2)S(C)(=O)=O)CC1 | 0 | 0 | 97 | - | 0 | 0 | 0
COc1ccc(OCC(O)CNC(C)c2ccccc2)cc1 (stereo not given) | 0 | 0 | 42 | 0 | 0 | 0 | 0
CCOc1ncccc1-c1nc(-c2cccs2)no1 | 0 | 0 | 0 | 0 | 0 | 0 | -
Cc1ccc(OCC(=O)Nc2ccc(-c3nc4ncccc4o3)cc2)c(C)c1 | 0 | 0 | 0 | 0 | 0 | 0 | -
O=C(c1ccco1)N1N=C(c2cccs2)CC1c1ccco1 (stereo not given) | 0 | 0 | 41 | 0 | 0 | 0 | 0
COc1ccc(CC(=O)Nc2ccc(C(=O)O)cc2NC(=O)Cc2ccc(OC)cc2)cc1 | 0 | 0 | 0 | 0 | 0 | 0 | -
COc1ccccc1Nc1nc(C)cc(C)n1 | 0 | 0 | 0 | 0 | 0 | 0 | -
CC(C)CC(=O)NN(C)c1nc(-c2ccccc2)nnc1C(F)(F)F | 0 | 0 | 0 | 0 | 0 | 0 | -
O=[N+]([O-])c1cc(/C=N/NC(=S)Nc2ccccc2Cl)ccc1Cl | 0 | - | 46 | 0 | 0 | 0 | 0
SMILES | PfHsp90 yeast 2 | SKKanGAS inh | tim10-1 inh | NALP1 inh | tim23-1 inh | TIM10 inh | tim10-1 conf
Cc1ccccc1S(=O)Cc1ccc(C(=O)NCCCN2CCCCC2)o1 (stereo not given) | 0 | 0 | 0 | 0 | 0 | 0 | -
COc1ccccc1NC(=O)Cn1c2ccccc2c2nc3n(c(=O)c21)CCS3 | - | 0 | 42 | 0 | 0 | 0 | 0
CCc1ccc(-c2ccc3nnc(SCC(N)=O)n3n2)cc1 | 0 | ? | 0 | 0 | 0 | 0 | -
CCOc1ccc(N2CC(C(=O)OCC(=O)c3ccc(OC)cc3)CC2=O)cc1 (stereo not given) | 0 | 0 | 0 | 0 | 0 | 0 | -
O=C(C1CCCN(c2ncnc3c2nc2n3CCCCC2)C1)N1CCN(c2cccc(Cl)c2)CC1 (stereo not given) | 0 | 0 | 41 | 0 | 0 | 0 | 0
COc1cccc(NS(=O)(=O)c2ccc(C)c(C(=O)N3CCCCC3)c2)c1 | 0 | 0 | 0 | 0 | 0 | 0 | -
CCC1=C(OC(=O)N(CC)CC)N2C(=O)OC(=NCCOC)[C@]2(Cc2ccccc2)[C@H]2C1=CC[C@H]1C(=O)N(CC(=O)OC)C(=O)[C@H]12 | - | 0 | 0 | - | 0 | 0 | -
COc1ccc(-c2nc(-c3cccs3)c(-c3cccs3)[nH]2)cc1OC | 0 | 68 | 50 | 0 | 0 | 0 | 36
CCOC(=O)CC(=O)CSc1nc2cc(C)ccc2cc1C | 0 | 0 | 43.7 | 0 | 0 | 0 | 0
Cn1c(/C=N/Nc2nc3ccccc3[nH]2)nc2ccccc21 | 0 | 0 | 41 | 0 | 0 | 0 | 0
Cc1ccc2nc(NC(=O)C3CCCN(S(=O)(=O)c4cccc5nsnc45)C3)sc2c1 (stereo not given) | 0 | 0 | 41 | 0 | 0 | 0 | 0
CCN(CC1COc2ccccc2O1)C(=S)Nc1ccccc1 (stereo not given) | 0 | 0 | 44.4 | 0 | 0 | 0 | 15.2
N=c1c2c(-c3ccccc3)c(-c3ccccc3)n(Cc3ccco3)c2ncn1CCO | 0 | 0 | 43.0 | 0 | 0 | 0 | 0
CC(Sc1nc(NCc2ccccc2)nc(N(C)C)n1)C(=O)Nc1ccccc1 (stereo not given) | 0 | 0 | 0 | 0 | 0 | 0 | -
Cc1ccc(CNC(=O)c2ccc(Cn3nc(C)c(Cl)c3C)o2)cc1 | 109 | 0 | 55 | 0 | 0 | 0 | 54
N#CC(c1ccc(=O)[nH]n1)c1ccc(Cl)cc1Cl (stereo not given) | 0 | 0 | 0 | 0 | 0 | 0 | -
CCn1c(SCc2nc3ccccc3c(=O)[nH]2)nc2ccccc21 | 0 | 0 | 44 | 0 | 0 | 0 | 0
Cc1nc2c(Cl)c(C)nn2c2c1CCC2 | - | 0 | 41 | 0 | 0 | 0 | 0
O=c1cc(-c2ccccc2)[nH]n1-c1ccc([N+](=O)[O-])cc1 | 0 | 51 | 43 | 0 | 0 | 0 | 0
Cc1cc(NCCCn2ccnc2)n2ncc(-c3ccc(Cl)cc3)c2n1 | 0 | 0 | 41 | 0 | 0 | 0 | 0
Cc1cccc(-n2c(-c3csc(C)c3)n[nH]c2=S)c1 | 0 | 0 | 41 | 0 | 0 | 0 | 0
Cc1ccc(N(C(=O)C(F)(F)F)C(C(=O)NC2CCCCC2)c2cccs2)cc1C (stereo not given) | 0 | 0 | 0 | 0 | 0 | 0 | -
COc1cccc(-c2nn3c(-c4ccccn4)nnc3s2)c1 | - | 0 | 58 | 0 | 0 | 0 | 54
Cc1sc2nc[nH]c(=S)c2c1-c1ccccc1 | 0 | 0 | 40 | 0 | 0 | 0 | 0
O=C(Nc1nc2ccccc2n1CCN1CCOCC1)c1ccccc1 | 0 | 0 | 0 | 0 | 0 | 0 | -
COc1ccc(CC2(CO)CCN(Cc3c(C)nn(C(C)C)c3C)CC2)cc1 | 0 | 0 | 0 | 0 | 0 | 0 | -
c1ccc2c(c1)ncn2CCOCCOCCn1cnc2ccccc21 | 0 | 0 | 0 | 0 | 0 | 0 | -
COc1ccc(NC(=O)c2c(-c3ccccc3)noc2C)c(OC)c1 | 0 | 0 | 0 | 0 | 0 | 0 | -
